Experimental data as given in PubChem BioAssay (EPA / NIEHS).
Calls of active or inactive are those of the source. Rule for the calls: active = hit-call score of the fitted dose curve at least 0.9, where 1 is the maximum; inactive = score below 0.9.

The compounds below were run against Hypoxia-inducible factor 1-alpha (Homo sapiens) (UniProt Q16665) (assay: ATG_HIF1a_CIS: Attagene CIS-FACTORIAL HepG2 Assay for human Hypoxia Inducible Factor 1 (HIF1A) (AID 2282951)). Settings: HepG2 Attagene cis-factorial HIF1a reporter transcription; actives raise or lower the signal.
Method: ATG_CIS is a cell-based, multiplexed-readout assay that uses HepG2, a human liver cell line, with measurements taken at 24 hours after chemical dosing in a 24-well plate.ATG_HIF1a_CIS is one of 52 assay component(s) measured or calculated from the ATG_CIS assay. It is designed to make measurements of mRNA induction, a form of inducible reporter, as detected with fluorescence intensity signals by Reverse transcription polymerase chain reaction (RT-PCR) and Capillary electrophoresis technology.Data from the assay component ATG_HIF1a_CIS was analyzed into 1 assay endpoint. This assay endpoint, ATG_HIF1a_CIS, was analyzed with bidirectional fitting relative to DMSO as the negative control and baseline of activity. Using a type of inducible reporter, measures of mRNA for gain or loss-of-signal activity can be used to understand the reporter gene at the transcription factor-level as they relate to the gene HIF1A. Furthermore, this assay endpoint can be referred to as a primary readout, because this assay has produced multiple assay endpoints where this one serves a reporter gene function. To generalize the intended target to other relatable targets, this assay endpoint is annotated to the dna binding intended target family, where the subfamily is basic helix-loop-helix protein.
Human liver HepG2 cells are transiently transfected with multiple reporter transcription units (MRTUs) in 6-well plates using FuGene 6 reagent (Roche; 3 ml FuGene/1 mg DNA). The MRTU constructs are regulated by a cis-regulating element (promoter). […] A major difference between the CIS and TRANS system is that in CIS activities of endogenous TFs are measured, whereas the TRANS assay evaluates changes in activities of exogenous, chimeric NR-Gal4 proteins. […] At the end of 24 hour incubation, total RNA was isolated using TriZol reagent (Invitrogen). The isolated RNA is then reverse-transcribed using oligo(dT) primer and Mo-MLV reverse transcriptase (Invitrogen) with DNAse I (Ambion) treatment for 30 min. The one-tenth of the produced cDNA was amplified by PCR using Taq DNA polymerase (Invitrogen) and two reporter sequence-specific primers. The PCR products were fluorescently labeled by primer extension with 6-arboxyfluorescein (6-FAM) 5'-labeled reporter sequence-specific primer (2 min at 95 C, 20 s at 68 C and 10 min at 72 C) and these products were digested with 5U of HpaI (New England Biolabs) for 2h at 37 C. The fragments were purified using Qiaquick PCR columns (Qiagen), analyzed on an ABI 3130xL genetic analyzer (Applied Biosystems) with peak positions identified by using a set of X-rhodamine (ROX)-labeled MapMarker1000 molecular weight standards (BioVentures). The raw capillary electrophoresis data was processed using Attagraph software (Attagene).

Sequence of Hypoxia-inducible factor 1-alpha (Homo sapiens) (Q16665 whole entry, looked up): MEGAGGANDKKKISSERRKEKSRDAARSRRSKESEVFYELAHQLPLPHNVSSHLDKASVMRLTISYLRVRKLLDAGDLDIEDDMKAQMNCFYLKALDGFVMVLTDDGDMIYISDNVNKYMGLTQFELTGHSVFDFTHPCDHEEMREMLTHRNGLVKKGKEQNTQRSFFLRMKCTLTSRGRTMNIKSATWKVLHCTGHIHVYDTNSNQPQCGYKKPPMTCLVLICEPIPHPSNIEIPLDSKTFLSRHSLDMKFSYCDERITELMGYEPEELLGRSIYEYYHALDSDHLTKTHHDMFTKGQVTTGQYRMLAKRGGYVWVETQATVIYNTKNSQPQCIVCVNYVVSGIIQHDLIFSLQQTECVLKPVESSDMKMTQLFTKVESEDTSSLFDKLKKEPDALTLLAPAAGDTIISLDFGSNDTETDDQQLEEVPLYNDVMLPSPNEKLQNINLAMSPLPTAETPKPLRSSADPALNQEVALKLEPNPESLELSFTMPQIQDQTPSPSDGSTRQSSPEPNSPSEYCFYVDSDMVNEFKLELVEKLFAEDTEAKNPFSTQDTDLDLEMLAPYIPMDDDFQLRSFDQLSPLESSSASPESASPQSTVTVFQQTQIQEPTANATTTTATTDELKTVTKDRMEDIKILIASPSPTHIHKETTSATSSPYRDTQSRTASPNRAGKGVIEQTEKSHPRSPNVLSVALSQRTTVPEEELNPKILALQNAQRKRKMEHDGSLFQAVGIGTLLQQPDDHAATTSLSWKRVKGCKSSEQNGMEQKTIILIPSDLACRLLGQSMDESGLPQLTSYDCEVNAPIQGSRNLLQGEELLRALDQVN

outcome, inactive:
CCCSc1ccc2nc(NC(=O)OC)[nH]c2c1, COC(CC(C)CCCC(C)(C)O)OC (stereo not given), CC1=NN(c2ccc(S(=O)(=O)O)cc2)C(=O)C1, CCCOCCO, NCc1ccco1, COc1ccc(COC(C)=O)cc1, CC1(C)COCN1, C[Si]1(C)O[Si](C)(C)O[Si](C)(C)O1, Cc1ccc(OC(=O)c2ccccc2O)cc1, NC(=S)NNC(N)=S, N#Cc1cscn1, CCCCC(CC)(CO)CO, CC=Cc1ccc(OCC)c(O)c1, Nc1c(Cl)cc(Cl)cc1[N+](=O)[O-], C=C(C#N)C(=O)OCC, CC(=O)OCCCc1ccccc1, CCCCCCCCCCCCCCCC(=O)OC/C=C(C)/C=C/C=C(C)/C=C/C1=C(C)CCCC1(C)C, CN1C(=O)c2ccccc2C1=O, CCCCCC(C)=O, OC[C@H]1O[C@@H](Oc2ccc(O)cc2)[C@H](O)[C@@H](O)[C@@H]1O, COc1cc(C(C)C)ccc1C, CCCCC(CC)COC(C)=O (stereo not given), CC1(C)C2=CCCC(C)(C)[C@]23CC[C@H]1C3, CCCCCCC(C)Nc1ccc(Nc2ccccc2)cc1 (stereo not given), C[Si](C)(C)O[Si](C)(C)C, CCCCCCCCCCCC(=O)OCC(O)CO (stereo not given), Cc1cc(S(=O)(=O)O)ccc1N=Nc1c(O)ccc2ccccc12, CCOc1ccc(NC(=O)CC(C)O)cc1 (stereo not given), c1ccc2cc(Nc3ccc(Nc4ccc5ccccc5c4)cc3)ccc2c1, CCCCCCCCCC(=O)OC, Nc1c(S(=O)(=O)O)cc(Br)c2c1C(=O)c1ccccc1C2=O, CCCCCCCCCCCC(=O)OC[C@@H](O)[C@H]1OC[C@H](O)[C@H]1O, CSc1c(Cl)c(Cl)c(Cl)c(Cl)c1Cl, O=C1NC2NC(=O)NC2N1 (stereo not given), COC(=O)C=C(C)CCC=C(C)C, CCc1cc(C(C)(C)C)c(O)c(C(C)(C)C)c1, Cc1cc(=O)oc2cc(N(C)C)ccc12, O=C(O)COCC(=O)O, COCCOCCOCCO, O=C(Nc1ccc([N+](=O)[O-])cc1)Nc1ccc([N+](=O)[O-])cc1 (tested in a mixture with another compound)
